According to the supplement of paper PMC6555819:

How the values were obtained:
Test in all cases: PBM binding z-score (relative to random genomic background probes); higher = stronger binding; sequences stand for … in GC…GCGATTGACAGCGTAGAATGAAGG
[1] = tested on: PPARg:RXRa DBDmut IVT, anti-RXR (DBD mutation: RXRa K156A/R161A, NR concentration 270 nM, RXRa partner concentration 90 nM)
How it was run: (§1)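 Binding z-scores were set against random background probes. The data came from custom Agilent 4×180K protein-binding microarrays carrying double-stranded probes with 34-nt variable regions, incubated 1 h with ligand-free nuclear receptor dimers. Partner-specific antibodies detected binding, and scanned fluorescence was regression-normalized.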

[2] = tested on: PPARg:RXRa IVT, anti-PPARg (NR concentration 270 nM, RXRa partner concentration 90 nM)
How it was run: as §1

[3] = tested on: PPARg DBDmut:RXRa IVT, anti-PPARg (DBD mutation: PPARg1 K132A/R137A, NR concentration 270 nM, RXRa partner concentration 90 nM)
How it was run: as §1

[4] = tested on: PPARg DBDmut IVT, anti-PPARg (DBD mutation: PPARg1 K132A/R137A, NR concentration 270 nM)
How it was run: as §1

[5] = tested on: PPARg homodimer (NR concentration 180 nM)
How it was run: as §1

[6] = tested on: PXR:RXRa (NR concentration 270 nM, RXRa partner concentration 90 nM)
How it was run: as §1

[7] = tested on: PXR homodimer (NR concentration 270 nM)
How it was run: as §1

[8] = tested on: RARa:RXR (NR concentration 270 nM, RXRa partner concentration 90 nM)
How it was run: as §1

[9] = tested on: RARa homodimer (NR concentration 270 nM)
How it was run: as §1

[10] = tested on: RARb:RXRa (NR concentration 270 nM, RXRa partner concentration 90 nM)
How it was run: as §1

[11] = tested on: RARb homodimer (NR concentration 270 nM)
How it was run: as §1

[12] = tested on: RARg:RXRa (NR concentration 270 nM, RXRa partner concentration 90 nM)
How it was run: as §1

[13] = tested on: RARg homodimer (NR concentration 270 nM)
How it was run: as §1

[14] = tested on: RXRa DBDmut IVT, anti-RXR (DBD mutation: RXRa K156A/R161A, NR concentration 90 nM)
How it was run: as §1

[15] = tested on: RXRa homodimer (NR concentration 180 nM)
How it was run: as §1

[16] = tested on: THRa:RXRa (NR concentration 90 nM, RXRa partner concentration 90 nM)
How it was run: as §1

[17] = tested on: THRa homodimer (NR concentration 90 nM)
How it was run: as §1

[18] = tested on: VDR:RXRa (NR concentration 270 nM, RXRa partner concentration 90 nM)
How it was run: as §1

[19] = tested on: VDR homodimer (NR concentration 270 nM)
How it was run: as §1

Sequence	PBM binding z-score [1]	PBM binding z-score [2]	PBM binding z-score [3]	PBM binding z-score [4]	PBM binding z-score [5]	PBM binding z-score [6]	PBM binding z-score [7]	PBM binding z-score [8]	PBM binding z-score [9]	PBM binding z-score [10]	PBM binding z-score [11]	PBM binding z-score [12]	PBM binding z-score [13]	PBM binding z-score [14]	PBM binding z-score [15]	PBM binding z-score [16]	PBM binding z-score [17]	PBM binding z-score [18]	PBM binding z-score [19]
TCGTATAGGTAAAAGGTGAAAGTCGGTGTGGTAA	3.45	3.77	0.0937	0.179	2.3	1.96	1.02	3.01	1.25	2.08	2.13	2.13	0.793	1.59	3.14	1.85	0.583	1.58	0.462
CGTCCAAGGTTAAAGGTCAGTGAAGAGATGACGG	1.93	4.19	0.18	0.148	3.37	5.79	0.975	7.42	1.36	5.01	4.52	6.38	5.4	2.09	8.31	3.84	0.929	4.69	1.46
TTACCAAGGTAAAGGTCGTTGATCCCTCTGTAGA	0.8	3.8	1.13	0.564	1.72	2.59	0.148	2.98	-0.24	2.14	2.13	1.95	1.08	0.533	2.7	2.48	0.667	2.34	1.55
ATATGTAGATTATCGGGTCATTCAGTTTGCGCAT	2.57	2.72	1.49	1.26	1.63	3.39	6.51	2.84	0.767	1.85	2.3	1.94	1.35	1.21	2.45	3.14	2.5	4.87	4.05
ATCGAAAGGTCGAAGGTGTGTATACCCACCCGAA	-0.369	1.67	0.695	0.274	1.64	2.3	0.219	3.33	0.296	3.52	2.15	3.83	3.73	0.844	4.12	1.6	-0.397	2.43	0.639
CCTTACGGCTCACGAGGTTATAGCACGACGAGCG	-0.0471	-0.209	-0.288	0.282	0.161	0.289	0.226	0.918	0.403	0.347	0.414	0.351	0.335	0.229	0.925	1.39	0.522	0.412	0.564
ACAGACAGGTGAGTGAACGTAACTCAGCTGGACG	0.689	0.457	0.319	-1.39	-0.743	-0.554	-0.547	-0.741	-0.186	0.247	-0.371	-0.0638	0.417	-0.336	0.275	-0.437	-0.967	-0.318	-0.683
AATACAGAGTCATCGTAGGCCAGAGTACGCACAG	0.0374	0.268	0.399	0.579	-0.714	-0.113	-0.387	-0.0799	0.026	0.17	0.0687	0.22	0.465	-0.473	0.406	1.69	-0.921	-0.242	0.0153
TCTAGTTGGTCACGGAAGTCACACACGACGGGTA	2.3	2.31	1.45	0.841	1.08	0.653	0.0861	1.01	1.21	1.65	1.41	1.36	1.54	0.587	1.21	0.441	0.354	0.891	0.0407
TCATAAAGGTAAACAGGTGAAAGTCCGTAAGTTA	3.73	2.72	0.109	0.863	1.24	1.22	0.86	1.89	1.6	1.65	1.37	1.34	0.882	1.53	1.74	1.22	0.368	1.64	0.647
ACAGACAGGTGAGTGAAGGTAATTCAGCTGGACG	0.0687	0.119	0.248	-0.584	-0.206	-0.2	-0.191	-9.88e-05	-0.0883	0.49	-0.0285	0.335	0.578	-0.442	0.191	1.25	-0.521	-0.394	-0.158
ACTAGCAGGCCAAGTTTGGATCACTCAAACAAAG	0.238	0.181	-0.895	-0.495	-0.574	-0.494	-0.612	-0.608	-0.518	0.165	-0.0539	-0.0446	0.341	-0.14	-0.454	-0.0937	-0.67	-0.621	-0.0821
TCTATTAGTTGATCAGGGCAACCGAAACAGCGGA	2.16	0.972	0.672	0.797	0.546	0.5	0.292	0.362	0.492	0.954	0.681	0.484	0.555	1.15	0.519	0.815	0.591	0.669	0.203
CGAACTAGGTCATGCAGGACAGTGAATACATTGA	8.05	8.18	3.1	1.2	1.1	1.34	0.687	1.97	0.243	3.92	2.8	3.87	4.66	1.87	2.67	2.96	1.35	4.23	1.31
ATCGAAAGGTTGTGAGGTGAGTATACAGAAAGGC	-0.125	0.638	0.845	0.495	0.431	0.336	0.498	1.15	0.35	1.45	1.22	1.14	1.19	-0.0955	1.24	2.23	1.49	0.652	0.162
